Test results reported in the supplement of paper PMC6555819.

Experiments:
Assay in all cases: PBM binding z-score (relative to random genomic background probes); higher = stronger binding; sequences stand for … in GC…GCGATTGACAGCGTAGAATGAAGG
[1] = system: PPARg:RXRa DBDmut IVT, anti-RXR (DBD mutation: RXRa K156A/R161A, NR concentration 270 nM, RXRa partner concentration 90 nM)
Outline: (§1)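 Binding buffer was PBS pH 7.4 with 2% milk, 0.02% Triton X-100, 1 mM DTT, 0.2 mg/mL BSA and 0.4 mg/ml salmon testes DNA. In it, ligand-free nuclear receptor dimers were incubated 1 h on custom Agilent 4×180K protein-binding microarrays carrying double-stranded probes. Antibodies against each partner (one per run) detected binding, and z-scores were calculated against random background probes after regression normalization of scanned fluorescence.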

[2] = system: PPARg:RXRa IVT, anti-PPARg (NR concentration 270 nM, RXRa partner concentration 90 nM)
Outline: as §1

[3] = system: PPARg DBDmut:RXRa IVT, anti-PPARg (DBD mutation: PPARg1 K132A/R137A, NR concentration 270 nM, RXRa partner concentration 90 nM)
Outline: as §1

[4] = system: PPARg DBDmut IVT, anti-PPARg (DBD mutation: PPARg1 K132A/R137A, NR concentration 270 nM)
Outline: as §1

[5] = system: PPARg homodimer (NR concentration 180 nM)
Outline: as §1

[6] = system: PXR:RXRa (NR concentration 270 nM, RXRa partner concentration 90 nM)
Outline: as §1

[7] = system: PXR homodimer (NR concentration 270 nM)
Outline: as §1

[8] = system: RARa:RXR (NR concentration 270 nM, RXRa partner concentration 90 nM)
Outline: as §1

[9] = system: RARa homodimer (NR concentration 270 nM)
Outline: as §1

[10] = system: RARb:RXRa (NR concentration 270 nM, RXRa partner concentration 90 nM)
Outline: as §1

| Sequence | PBM binding z-score [1] | PBM binding z-score [2] | PBM binding z-score [3] | PBM binding z-score [4] | PBM binding z-score [5] | PBM binding z-score [6] | PBM binding z-score [7] | PBM binding z-score [8] | PBM binding z-score [9] | PBM binding z-score [10] |
| --- | --- | --- | --- | --- | --- | --- | --- | --- | --- | --- |
| TCGAGTAGGTTAGGGGCATTCGGAATGGCGTCGA | 1.94 | 1.69 | -0.634 | -0.223 | 0.203 | 0.507 | -0.0899 | 0.497 | -0.724 | 1.09 |
| CCGACTGGGGCATAAGGTTACCATTAGCCAGCCC | 3.03 | 3.04 | -1.02 | -1.9 | 0.694 | 0.105 | -0.286 | 1.35 | -0.407 | 1.61 |
| CTTAGCAGGCCAATCTGGGTCACTCAAGGCTTGA | 4.54 | 5.41 | 1.49 | -0.595 | 0.867 | 0.661 | -0.63 | 1.8 | -0.332 | 1.46 |
| ACTAGCAGGCCAAGTTTGGGTCCCTCAAACAAAG | 0.359 | -0.00665 | -1.13 | -1.25 | -0.378 | -0.465 | -0.57 | -0.00931 | -0.776 | 0.3 |
| ATTAGCAGGCCAAGGGTCACTCAAGATTAGTCCG | 0.795 | 3.76 | 0.0508 | 0.161 | 1.61 | 3.2 | -0.179 | 4.06 | 0.0408 | 3.62 |
| CGTCAAAGTTCAACTATGGTAACGTAAAGCACGC | 0.569 | 1.9 | 1.06 | 1.31 | 3.74 | 4.94 | 4.27 | 4.14 | 2.09 | 5.33 |
| GCTATTAGTTGAAAGGGAAACCGAATGATTCTCG | 0.303 | 0.0307 | 0.646 | 0.468 | 0.766 | -0.0354 | 0.0349 | 0.204 | 1.17 | -0.128 |
| TCGCGTAGGTTAGTCGGGGCATTCAGCCAACATA | 0.798 | 0.382 | -0.631 | -0.248 | -0.58 | 0.226 | -0.158 | 0.335 | -0.333 | 0.559 |
| CCTAGCTGGCCAGGGTCACTCAAGCATTTCGCTT | -0.189 | -0.187 | -0.962 | -0.97 | 0.811 | 2.53 | -0.342 | 3.04 | -0.133 | 2.35 |
| TAGCCTAGGTCGGATCGGGCCAGTATACGCTATA | -0.693 | -0.327 | -0.89 | -0.506 | -1.19 | -0.228 | -0.533 | 0.382 | -0.683 | 0.204 |
| TATACAGGGTCAAAGGCCTGAGTACGAATGTCGA | 2.08 | 4.32 | 3.81 | 3.06 | 4.01 | 3.86 | 0.321 | 5.15 | 1.29 | 4.2 |
| ACTAGCAGGCCAAGTTGGGGTCACTCAAACAAAG | 1.25 | 2.36 | -0.0232 | -0.538 | 2.25 | 5.29 | 1.2 | 5.79 | -0.0777 | 3.14 |
| CTACCAAGGTGAACAAGGACGTTGATTACTATTC | 2.52 | 2.17 | 0.0703 | 0.657 | 0.761 | 0.356 | 0.295 | 0.5 | 0.187 | 1.55 |
| TCGAGTGGGTTAGGGGCATTCAGAATGGCGTCGA | 1.25 | 0.919 | -0.337 | -0.345 | 0.908 | 1.04 | 0.501 | 0.739 | 0.24 | 0.943 |
| TCTCGGACGACACGAAGGTCAGAGCTTTCCAGAG | 1.39 | 0.576 | -1.3 | -0.777 | 1.07 | 1.61 | -0.245 | 1.95 | 0.13 | 2.8 |
| CGAACCAGGGCATGAGTTGATAGCAAATGCCGAT | 2.9 | 2.29 | -0.69 | 0.106 | 0.228 | -0.0525 | -0.0221 | -0.0885 | -0.263 | 1.02 |
| CCTTACGGGTCAAGTTTATAGCACGGGTGGTACG | 2.03 | 3.32 | 1.11 | -0.333 | 4.02 | 3.89 | 0.698 | 4.34 | 1.46 | 4.19 |
| CAAACTAGGTCACGAAAGGTGAAAGTCGAATGAC | 8.57 | 8.88 | 1.44 | 1.5 | 3.13 | 4.13 | 0.228 | 4.69 | 1.24 | 4.84 |
| CCTACTGGGCCAAAGGTCATTGATTCCAATGCTC | 5.22 | 7.01 | 0.541 | 0.177 | 3.56 | 5.31 | 2.33 | 6.35 | 1.33 | 4.46 |

| Sequence | PBM binding z-score [1] | PBM binding z-score [2] | PBM binding z-score [3] | PBM binding z-score [4] | PBM binding z-score [5] | PBM binding z-score [6] | PBM binding z-score [7] | PBM binding z-score [8] | PBM binding z-score [9] | PBM binding z-score [10] |
| --- | --- | --- | --- | --- | --- | --- | --- | --- | --- | --- |
| ATCTCTAGGTAAAATTCAGTGAAAGATCGATAGA | 1.48 | 1.53 | 0.966 | 1.25 | 1.04 | -0.0781 | 0.481 | -0.157 | 1.26 | 0.336 |
| TCTTGTACATCAAGCAGGTTAAGAAAGCCTGAGT | 1.65 | 0.61 | 0.553 | 1.57 | 0.286 | 0.6 | 0.247 | 0.598 | -0.095 | 0.538 |
| ATCTCTAGGTAAGACTCAGTTCAGCGAAGAACGC | 1.67 | 1.01 | 0.389 | 0.673 | 0.96 | 0.943 | 1.37 | 0.477 | 1.01 | 0.277 |
| AGAACGAGGGCAAGGAGTTGATAGCACGGGTGGC | 2.54 | 2.09 | 1.19 | -0.462 | 0.0784 | 0.742 | 1.54 | 0.14 | -0.0474 | 2.15 |
| CCTATCAGGCCAGGGTCACTCAAGCATTTCGCTT | 0.0359 | 1.06 | -1.33 | -0.669 | 1.28 | 2.59 | -0.206 | 3.5 | 0.157 | 2.74 |
| GCTCGGAGGACAAGGTGAGAGCTTTGTCCGTAGA | -0.575 | 0.359 | -0.51 | -0.882 | -0.374 | -0.472 | -0.908 | -0.166 | -1.13 | 1.52 |
| ATCTCTAGGTAACCAAGTCCAGTGAATGCCGAAC | 3.27 | 2.54 | 0.49 | 1.58 | 0.614 | 0.0528 | 0.209 | 0.268 | 0.592 | 0.379 |
| ATATGTAGGTTAAGGGTCATTAAGGTTGGTTCGC | 7.35 | 7.81 | 2.09 | 1.17 | 3.24 | 4.92 | 3.59 | 5.16 | 2.38 | 3.74 |
| TCGAGTAGGTTAGTCGGCGCATTCAGCCAACATA | 1.73 | 0.854 | -1.61 | -1.56 | -0.687 | -0.463 | -0.787 | -0.68 | -0.479 | -0.141 |
| TCGAGTAGGTTAGTCGGAGCATTCAGCCAACATA | 2.04 | 1.68 | -0.361 | -0.571 | 0.0245 | -0.452 | -0.761 | -0.167 | -0.593 | -0.208 |
| GTAACGAGGGCAAAGTTGATAGCATCTGTCGACG | 4.16 | 4.69 | 0.947 | 0.296 | 0.574 | 1.36 | 0.402 | 1.77 | 0.268 | 2.36 |
| GGAACGAGGGCATGCGAGTTGATAGCATGGCGAT | 2.78 | 1.98 | -0.352 | -0.663 | -0.621 | 3.59 | 0.407 | 0.73 | -0.824 | 1.91 |
| CGTCCAAGGCCATAGGAGGTCAGTGAAGACAGAT | 0.496 | 1.69 | -0.275 | -0.658 | 0.925 | 3.03 | 1.16 | 2 | -0.0451 | 2.9 |
| ACAATGAGGTTATTAAGATCAGGGAATTGCGGTC | 2.08 | 2.07 | 1.27 | 1.25 | 0.869 | 1.58 | 1.15 | 1.49 | 1.12 | 1.74 |
| ACTTACGGGCCAACGAGGTTATAGCACGCGTATA | 0.992 | 0.418 | 0.118 | 0.119 | 0.076 | 1 | 0.334 | 1.16 | 0.0529 | 1.05 |
| ACTATTAGTTGAGACGAGGGCAACAGATAGGTTG | 0.565 | 0.556 | 0.565 | 1.23 | 0.704 | 1.13 | 0.384 | 0.971 | 0.692 | 0.75 |
| CGTCCAAGGTCATCGGAGGTCAGTGAAGACAGAT | 3.14 | 4.14 | 0.99 | 1.08 | 6.99 | 7.33 | 7.36 | 6.63 | 3.02 | 5.5 |
| GCTCGGAAGACAAGGTCAGAGCTTTGTCCGTAGA | 0.0129 | 0.063 | -0.999 | -2.1 | 0.392 | 1.41 | -0.453 | 1.9 | -0.69 | 2.58 |
| CGTACAAGGTCATAGGAGGTCAGTGAAGACAGAT | 3.97 | 5.5 | 1.11 | 0.76 | 3.74 | 6.82 | 3.5 | 5.66 | 1.72 | 5.44 |
